# Source: PubChem BioAssay (National Center for Advancing Translational Sciences (NCATS))
# An excerpt weighted towards active compounds, which were near 7.5% of everything screened.
# FLuc counter = qHTS profiling assay for firefly luciferase inhibitor/activator using purifed enzyme and Km concentrations of substrates (counterscreen for miR-21 project); AID 588342, 2011; actives 6.9% (n = 360,000); Potency, µM (doses to about 57.5 µM), without a hit: at the top dose activity change, negative = inhibition, most hits filed as inhibitors; purified FLuc, Km substrates, luminescence inhibition; Luciferin 4-monooxygenase (Photinus pyralis), P08659;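 further: plate controls were vehicle for no effect and reference inhibitor for full effect; nearly all actives have a fitted effect of over 55% in size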
# Target sequence (P08659 whole entry, looked up): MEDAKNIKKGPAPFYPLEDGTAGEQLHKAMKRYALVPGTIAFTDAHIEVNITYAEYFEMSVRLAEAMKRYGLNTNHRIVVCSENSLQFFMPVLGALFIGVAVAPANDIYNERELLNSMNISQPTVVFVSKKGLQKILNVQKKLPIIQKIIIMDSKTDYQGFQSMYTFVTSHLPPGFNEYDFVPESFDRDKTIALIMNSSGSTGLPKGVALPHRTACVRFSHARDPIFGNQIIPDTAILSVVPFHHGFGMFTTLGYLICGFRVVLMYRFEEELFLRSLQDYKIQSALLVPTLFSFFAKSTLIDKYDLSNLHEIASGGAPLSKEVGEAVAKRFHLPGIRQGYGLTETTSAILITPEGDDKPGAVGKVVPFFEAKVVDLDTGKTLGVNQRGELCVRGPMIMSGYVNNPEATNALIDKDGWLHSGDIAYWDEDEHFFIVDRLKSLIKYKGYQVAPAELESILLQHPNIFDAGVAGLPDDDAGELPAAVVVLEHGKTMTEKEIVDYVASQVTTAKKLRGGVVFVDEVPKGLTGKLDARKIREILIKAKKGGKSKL
#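 Purified P. pyralis luciferase (10nM final) with 10uM D-luciferin and 10uM ATP (Km levels) in 50mM Tris acetate pH 7.5, 10mM Mg acetate, 0.01% Tween-20, 0.05% BSA; qHTS 6-point titration, ~60 µM downward; luminescence read.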
# Rab9 prom act = qHTS Assay for Rab9 Promoter Activators; Potency, µM (series often up to 9.22 µM), without a hit: top-dose activation, negative = inhibition, usual class: activators; actives 2.8% (n = 320,000); Huh7 Rab9 promoter-luciferase reporter, luminescence, 24 h; further: % of control where 0% means no effect; nearly all actives have a fitted effect of over 60% in size
#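 Steps: seed 1500 Huh7 Rab9-luc cells per well, rest 2 h at 37 °C; add compound in DMSO; incubate 24 h; add luciferase reagent, 10 min ambient; read luminescence.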
# NPC1 promoter act = qHTS Assay for NPC1 Promoter Activators; Huh7 NPC1 promoter luciferase reporter, 24 h; Potency, µM (titrated, usually from 9.22 µM), for the others: at the top dose activation, usual class: activators; actives 2.4% (n = 320,000); AID 485313, 2010; further: % of control where 0% means no effect; nearly all actives have a fitted effect of over 60% in size
#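 NPC1 promoter–luciferase Huh7 cells; 24 h compound; luminescence.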
# SMN2 splice enh = qHTS Assay for Enhancers of SMN2 Splice Variant Expression; HEK293 SMN2-luciferase splicing reporter, luminescence, 30-36 h; actives 2.8% (n = 210,000); Potency, µM (highest dose often 46.1 µM), for inactives: at the highest dose activity change, positive = activation, hits mostly activators; further: % of control where 0% means no effect; nearly all actives have a fitted effect of over 55% in size
#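 HEK293 cells carry an SMN2 […]–luciferase reporter in which exon 7 inclusion puts luciferase in frame. Cells were plated 10-12 h before compound addition, then incubated 30-36 h at 37C. ONE-Glo luminescence was read; sodium butyrate at 4.5 mM final served as control.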
# ELG1 genotox = qHTS screen for small molecules that induce genotoxicity in human embryonic kidney (HEK293T) cells expressing luciferase-tagged ELG1 | AID 504466, 2011 | Potency, µM (doses to about 46 µM), without a hit: at the highest dose activity change, positive = activation, hits mostly activators | HEK293T ELG1-luciferase reporter, luminescence, 16 h | actives 1.3% (n = 330,000); further: % of control where 0% means no effect; nearly all actives have a fitted effect of over 60% in size
#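 HEK293T cells expressing luciferase-tagged ELG1 were exposed to compound or DMSO vehicle for 16 hr at 37 °C and 5% CO2. Luciferase activity was then measured with ONE-Glo after 30 min at room temperature.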
# Luc counter = Counterscreen for Luciferase (Kinase-Glo TM) Inhibition; Luciferin 4-monooxygenase (Photuris pensylvanica), Q27757; Kinase-Glo luciferase, ATP luminescence, 8 min; Potency, µM (doses to about 38.3 µM), inactives show at the top dose activity change, negative = inhibition, actives largely listed as inhibitors; actives 0.28% (n = 200,000); further: on the % scale 0 is the no-effect control and ±100 the full control effect; nearly all actives have a fitted effect of over 60% in size
#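 Recombinant Kinase-Glo luciferase, 10 uM ATP (linear range), luciferin; imidazole pH 7.2 / KCl / MgCl2 / Tween / BSA buffer; 8 min RT; luminescence.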
# Starred values were filed as active, the others as inactive; ? = inconclusive; / = no result given; [ ] = remark or other dose. The call rests on the fitted dose curve; in most records, active means well fitted curve in the direction sought with a large enough effect; inconclusive means small, poorly fitted or top-dose-only effect, or another doubt; inactive means no such curve, though single readings can be large; an effect the other way counts as inactive or inconclusive. Potency means the concentration at half of the fitted maximal effect.
SMILES,FLuc counter,Rab9 prom act,NPC1 promoter act,SMN2 splice enh,ELG1 genotox,Luc counter
COc1cc(/C=N/NC(=O)c2cccc([N+](=O)[O-])c2)ccc1OCc1ccc(C)cc1,21.3µM*,-0.4%,-3.9%,?,?,-5.4%
O=C(O)c1cc(-c2ccc3ccccc3c2)nc2ccc(F)cc12,2.69µM*,-2.6%[1.84 µM],-0.1%,/,1.5%,/
CC(=O)N1CCN(S(=O)(=O)c2cccc(C(=O)NNC(=O)COc3ccc(Cl)cc3C)c2)CC1,-12.8%,-4.3%,-5.3%,/,1.8%,/
Cc1c(CCC(=O)NCC(=O)NCC(=O)O)c(=O)oc2cc3oc4c(c3cc12)CCCC4,21.3µM*,1.4%,-4.0%,/,0.2%,/
Cc1ccc(CNC(=O)C2(S(=O)(=O)c3ccccc3)CC=CC2)cc1,15.1µM*,3.98µM*,3.98µM*,/,?,/
CCN(c1cccc(C)c1)S(=O)(=O)c1ccc(O)c(C(=O)O)c1,/,/,/,/,/,0.9%
CCOc1ccc(CCNC(=O)c2cc3c(s2)-c2c(C)cccc2OC3)cc1,0.3%,/,/,-17.3%,/,/
O=Nc1c2cc(-c3ccccc3)[nH]nc-2c2ccccc12,0.426µM*,?,3.16µM*,0.501µM*,?,2.24µM*
CN(C(=O)c1ccccn1)c1nnc(-c2cnccn2)s1,10.7µM*,?,?,/,?,/
O=[N+]([O-])c1nn(-c2ccc3c(c2)OCCO3)n(O)c1=NC1CCCCCC1,16.9µM*,?,19.3%,-4.8%,?,-2.2%
Cc1ccc(Cn2c(SCc3ccc(C(=O)N4CCCCC4)cc3)nc3ccncc32)cc1,?,/,/,-73.3%,/,/
CC1CC1C(=O)Nc1nc(-c2ccccc2)cs1 (stereo unspecified),23.9µM*,?,21.2%,-7.0%,?,-2.9%
CCCCN(CCCC)CCNC(=O)Cn1nc(CC)n2c(cc3sccc32)c1=O,-3.4%,/,/,6.1%,/,/
CC(=NCc1ccco1)c1c(C)[nH]n(-c2nc3ccccc3s2)c1=O,7.57µM*,?,?,/,3.66µM*,/
Cc1ccccc1C(=O)Nc1ccc(C(=O)N/N=C/c2ccccn2)cc1,-3.7%,-0.1%,-3.3%,/,0.0%,/
COc1ccc(CCNC(=O)c2sc3cc(C)ccc3c2Cl)cc1,5.5%,-2.2%,0.3%,-23.4%,0.2%,7.5%
O=C1OC2(CCCCC2)CC2=C1C1O[C@](c3ccsc3)(Cc3c1ccc1ccccc31)O2,?,15.0%[1.84 µM],13.0%[1.84 µM],/,/,/
c1ccc2c(c1)oc1c(Nc3ccc4c(c3)OCO4)ncnc12,2.13µM*,1µM*,1.41µM*,?,5.8µM*,-9.6%
CC1CCc2c(nc3sc4c(c3c2N)CCCC4)C1 (stereo unspecified),4.78µM*,?,?,?,2.3%,-14.2%
N=c1oc2cc(O)ccc2cc1C(=O)Nc1ccccn1,?,2.3%,0.6%,-6.5%,4.4%,-3.1%
CCC(=O)NC(=S)Nc1ccc(NC(=S)NC(=O)c2ccc(C)cc2)cc1,0.8%,-4.1%,-6.8%,-1.5%,?,0.1%
Cc1cc2nc(-c3ccc(SCC(=O)Nc4ccc(S(=O)(=O)NC5CC5)cc4)nc3)[nH]c2cc1C,0.107µM*,1.41µM*,2.82µM*,3.55µM*,?,-22.5%
CCC(=O)NC(=S)Nc1ccc(-c2nc3ccc(C)cc3s2)cc1,16.9µM*,0.447µM*,0.794µM*,/,?,/
CCCOC(=O)CSc1nnc(-c2ccccc2)o1,-10.5%,/,/,/,/,/
